This is a sample that favours compounds with a hit; in the whole collection about 1.5% have one here.
MEX-5 binding: C. elegans MEX-5 TCR-2 RNA binding activity | Q9XUB2 | actives 0.38% (n = 300,000) | MEX-5/FITC-TCR2 RNA binding, fluorescence polarization; stronger effect = lower value | activity score (negative = inhibition of binding), % at 10 µM;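 active = inhibition past about -25% in most replicates, and total fluorescence under double the plate's negative control median, limit read from the data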
Target sequence (Q9XUB2 whole entry, looked up): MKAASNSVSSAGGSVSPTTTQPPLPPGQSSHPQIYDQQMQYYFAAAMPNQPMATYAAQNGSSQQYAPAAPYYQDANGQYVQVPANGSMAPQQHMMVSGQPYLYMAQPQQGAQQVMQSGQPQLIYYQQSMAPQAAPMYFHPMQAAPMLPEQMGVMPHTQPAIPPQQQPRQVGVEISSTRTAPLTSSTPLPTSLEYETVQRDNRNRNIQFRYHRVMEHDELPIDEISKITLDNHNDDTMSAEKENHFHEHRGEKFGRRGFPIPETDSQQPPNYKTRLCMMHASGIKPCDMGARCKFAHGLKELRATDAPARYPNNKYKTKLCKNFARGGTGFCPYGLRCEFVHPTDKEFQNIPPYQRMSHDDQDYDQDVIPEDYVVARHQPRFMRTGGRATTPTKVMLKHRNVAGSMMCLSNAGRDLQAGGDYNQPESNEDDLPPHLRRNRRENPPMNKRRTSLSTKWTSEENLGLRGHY
GLD-1 TGE inh: GLD-1-TGE RNA interaction inhibition (C. elegans); Q17339; inhibition, % at 5.96 µM; purified GLD-1 + fluorescein TGE RNA, fluorescence polarization; AID 2280; actives 0.44% (n = 320,000);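 active = percent inhibition above a per-plate cutoff, the plate mean of test compounds plus 3 SD, cut at about 30% in these data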
Bcl-xL primary: inhibitors of human Bcl-xL. Q07817. GST-Bcl-xL / FITC-Bim BH3 peptide fluorescence polarization. inhibition, % at 10.9 µM. actives 0.7% (n = 320,000). AID 2129;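 active = inhibition above the mean of all tested compounds plus 3 SD, cutoff set per campaign, cut at about 30% in these data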;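 note: inhibitors lower millipolarization by displacing the labeled peptide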
eLon inh: inhibits E. coli Lon protease; P0A9M0; purified E. coli Lon protease, fluorescence polarization; inhibition, % at 7.94 µM; actives 0.42% (n = 360,000); in the data active = inhibition above about 13%, passing the limit was not always enough
MCL1 BIM primary: MCL1-BIM-BH3 interaction inhibition (human); Q07820; GST-MCL1 / FITC-Bim-BH3 fluorescence polarization; inhibition, % at 10.9 µM; actives 0.68% (n = 320,000); AID 2057;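 active = inhibition above the mean inhibition of all tested compounds plus 3 SD, set per campaign, cut at about 40% in these data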;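 note: higher means more loss of mP so more displacement of Bim peptide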
EBV gp42 block: EBV gp42 inhibition | Q1HVG2 | inhibition, % (tested at 21.74 µM) | Fluorescence polarization binding assay, mP read-out | actives 0.42% (n = 220,000); in the data active = inhibition above about 50%
Hits are given with their value; n = inactive; u = inconclusive; x = not tested or not shown.

SMILES | MEX-5 binding | GLD-1 TGE inh | Bcl-xL primary | eLon inh | MCL1 BIM primary | EBV gp42 block
c1coc(C2Nc3cccc4cccc(c34)N2)c1 | n | n | 51.3 | x | 57.7 | n
O=C(NCc1ccncc1)c1ccc(Br)cc1 | n | n | n | n | n | n
COC(=O)c1scc2c(=O)cc(C(F)(F)F)[nH]c12 | n | n | 35.2 | n | n | n
Cc1nc2ccccc2n1/N=C/c1ccc([N+](=O)[O-])s1 | -76 | n | 32 | n | n | n
Cc1ccc(C(=O)CSc2nc3c([nH]2)c(=O)n(C)c(=O)n3C)cc1 | -29.8 | n | n | n | n | n
CC1CCCN(C(c2ccccc2)c2sc3ncnn3c2O)C1 (stereo not given) | n | n | n | n | n | n
CCCSc1nnc2nc3c(nn12)c1ccccc1n3C | -35 | n | n | n | n | n
COCCNC(=O)C1Nc2ccc(C(F)(F)F)cc2C2C=CCC12 (stereo not given) | n | n | n | n | n | x
C=CCN1CCc2c(cc(O)c(O)c2Br)[C@@H](c2ccccc2)C1 | n | n | n | n | n | x
Cc1nc2cc(C(=O)O)ccc2n1C1CCCCC1 | n | n | n | n | n | n
Cc1cccc(C)c1NC(=O)NN=C1CCCCC1 | -29 | n | n | n | n | n
O=c1cc(C(F)(F)F)[nH]c2ccc(C(F)(F)F)cc12 | n | n | n | n | n | n
COc1cccc(-n2c([S-])c(C(=O)Nc3ccc(S(=O)(=O)N4CCOCC4)cc3)[n+]3cc(C(N)=O)ccc23)c1 | n | n | 36 | n | n | n
Cn1ncc(Cl)c1C(=O)N/N=C/c1cccc(OC2CSC2)c1 | -35.8 | n | n | n | n | n
O=C1N=c2ccccc2=C1c1sc(Nc2ccc(O)cc2)nc1O | x | x | x | n | x | 63
COc1ccccc1N1CCN(/N=C/c2cccc(Cl)c2)CC1 | n | n | 33 | n | n | x
CN1/C(=C/C=C(/C#N)C(N)=O)C(C)(C)c2ccccc21 | n | n | n | n | n | n
CN1/C(=C\C=C(/C#N)C(=O)Nc2ccccc2F)C(C)(C)c2ccccc21 | -39 | n | n | n | n | n
COc1ccc(N=Cc2cc(Cc3ccccc3Cl)cc([N+](=O)[O-])c2O)cc1OC | n | n | n | n | n | 104.2
CC#CC[N+](C)(C)CCCCCCCCCCCC | n | n | n | n | n | n
COC1CCCCC1Nc1cc(C)ccc1C (stereo not given) | n | n | n | n | n | n
CCc1ccc(NC(=O)C2CC(=O)N(C(C)C)C2)cc1 (stereo not given) | n | n | n | n | n | n
CC(C)(C)c1cc(N/C=C\c2nnnn2-c2ccc(Br)cc2)no1 | n | n | n | n | n | n
C=CC(=O)Nc1cccc(Oc2ccnc(Nc3ccc(N4CCN(C)CC4)cc3)n2)c1 | x | x | x | n | x | x
COc1cccc(OCCn2cc(C=O)c3ccccc32)c1 | -27.1 | n | n | n | n | x
SMILES | MEX-5 binding | GLD-1 TGE inh | Bcl-xL primary | eLon inh | MCL1 BIM primary | EBV gp42 block
Cc1n[nH]c(C)c1Sc1ccccc1N=Cc1cc(Cl)cc([N+](=O)[O-])c1O | -51.2 | n | n | n | n | n
CCCCN(C(=O)CSc1nncn1-c1ccccc1OC)c1c(N)n(Cc2ccccc2)c(=O)[nH]c1=O | n | n | n | n | n | n
Cc1cc(=O)oc(C)c1C(=O)Nc1ccc2nsnc2c1 | n | n | n | n | n | x
Cc1ccsc1/C=C/C1=Cc2c(sc(NC(=O)CSc3n[nH]c(N)n3)c2C#N)C(C)(C)C1 | n | 73 | n | n | n | n
CCOc1ccc(NC(=O)/C(C#N)=C/c2ccc(N3CCCC3)c(C)c2)cc1 | x | n | n | n | n | 94
O=C/C(=C\Nc1ccccn1)c1nc2ccccc2o1 | -37 | n | n | n | n | n
O=C(NCCc1ccc(Cl)cc1)C1CCC(=O)N(C2CCCCCC2)C1 (stereo not given) | n | n | 135 | n | n | x
C[C@@H]1CCCCO[C@H](CN(C)C(=O)Nc2cccc3ccccc23)[C@@H](C)CN([C@H](C)CO)C(=O)c2cc(NC(=O)c3ccccc3)ccc2O1 | x | x | x | n | x | x
Cc1cc([N+](=O)[O-])ccc1NCc1ccc2ccccc2c1 | n | n | n | n | n | n
O=C(Nc1ccc(Br)cc1)c1ccc2ncsc2c1 | n | n | n | n | n | x
C=CS(=O)(=O)N(Cc1ccc(Cl)c(Cl)c1)C[C@@H](O)CO | x | x | x | n | x | x
COc1ccc2c3c(cccc13)OCC2=O | n | n | 31.3 | n | n | n
CCN(CC)c1ccc2cc(C(=O)NNC(=O)c3ccc(S(=O)(=O)N4CCCCC4)cc3)c(=O)oc2c1 | u | n | n | n | n | 174
